What all share (test): NCI-60 one-dose screen, 48 h (100 = growth as untreated, 0 = no growth, -100 = all killed)
Common to all, as to settings: 10 µM

The test system of experiment [1] is SK-MEL-2 melanoma.
The test system of experiment [2] is SN12C renal.
The subject of experiment [3] is UO-31 renal.
Experiment [4] concerns TK-10 renal.
The test system of experiment [5] is ACHN renal.
Experiment [6] deals with CAKI-1 renal.
Experiment [7] relates to A498 renal.
In experiment [8] the test system is CCRF-CEM leukemia.
Experiment [9] deals with MOLT-4 leukemia.

SMILES strings stand for the structures. About 83,000 compounds went through this panel and 20% of them were active in at least one assay; those are over-represented in the sample as a whole.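 Percent growth is the endpoint: 0 to 100 indicates growth inhibition (40 means 60% inhibition), 0 means no net growth, and negative values indicate cell death.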 A number with no mark means an inactive call. Calls of active or inactive are those of the source. The calls were made as follows: active = growth percent below 10; inactive = the rest.

Turning to `CCOC(=O)c1ccc(NC(=O)Nc2nncs2)cc1`, the growth in experiment [1] is 37.4%; in [2], 31.2%; in experiment [3], 34.1%; in experiment [4] it was 45.1%; in experiment [5] it was 36.1%; in experiment [6], 24.9%. Moreover, the growth was -13.3% (active) in experiment [7], 7.54% (active) in [8] and 11.7% in [9].

On to `COc1ccc(-c2ccccc2)cc1C(=O)c1ccc(-c2ccccc2)cc1`, for which the growth was 58.9% in experiment [1]; 96.6% in experiment [2]; 60.6% in experiment [3]; 88.3% in experiment [4]; 105% in experiment [5]; 52.2% in experiment [6]. The growth is 93.6% in [7] and 65.9% in experiment [9].

Take `CCCCc1ccc(NC(=O)N(CCCl)N=O)cc1`: the growth is 94.8% in experiment [1]; 96.1% in experiment [2]; 81.3% in experiment [3]; 105% in experiment [4]; 106% in experiment [5]; 99.3% in experiment [6]. Further, the growth in [8] was 88.2%; in [9], 98.7%.

Consider `COc1cccc(C2(C)Nc3ccccc3-c3nc4ccccc4n32)c1` (stereo unspecified), for which the growth in experiment [1] was 105%; in [2], 100%; in experiment [3], 94.2%; in experiment [4] it was 106%; in experiment [5] it was 102%; in experiment [6] it was 99.8%. The growth in experiment [8] was 99.1%.

Turning to `C[N+]1(CC2CO2)CCCCCC1` (stereo unspecified), the growth in [1] was 118%; in experiment [2], 102%; in [3], 93.4%; in experiment [4], 114%; in [5] it was 101%; in [6] it was 100%. The growth in [7] was 87.8%; in experiment [8], 109%; in [9], 112%.

For `Cn1c([N+](=O)[O-])cnc1/C=C1\Oc2ccc(Br)cc2C1=O`, the growth in [1] is -49% (active); in [2], -2.34% (active); in experiment [3], -38.4% (active); in [4], -33.3% (active); in experiment [5], -41.6% (active); in [6], -21.6% (active). The growth in [8] was 5.39% (active); in experiment [9], -14.1% (active).

For the compound `CC(=O)CS(C)(=O)=O`, the growth in experiment [1] was 103%; in [2] it was 105%; in experiment [3], 92.4%; in experiment [4] it was 103%; in experiment [5], 106%; in experiment [6], 101%. The values for the growth in [8] and in experiment [9] were 103% and 106%, respectively.

For the compound `C=CCNCCCN1C(=O)c2ccc3c4c(ccc(c24)C1=O)C(=O)N(CCCNCC=C)C3=O`, the growth is -35.6% (active) in experiment [1]; -77.7% (active) in experiment [2]; -44.3% (active) in [3]; -3.01% (active) in [4]; -9.77% (active) in experiment [5]; -42.8% (active) in experiment [6]. In addition, the values for the growth in experiment [7], in experiment [8] and in experiment [9] were -71% (active), 4.96% (active) and -3.33% (active), respectively.

For `CCc1ccc(-c2nnc(COc3ccc(-c4nc5ccc(C)cc5[nH]4)cc3OC)o2)cc1`, the growth in [1] is 104%; in [2], 10.7%; in experiment [3], 38.2%; in experiment [4], 55.1%; in experiment [5] it was -8.12% (active); in experiment [6] it was 30.3%. In addition, the growth is 84.1% in experiment [7], 6.98% (active) in [8] and 38.6% in experiment [9].

With `COc1cc(CSc2nc3ccc(Cl)cc3c(=O)n2Cc2ccccc2)cc(OC)c1OC`, the growth was 21.4% in experiment [1]; 38.6% in experiment [2]; 27.1% in [3]; 73.6% in [4]; 40.3% in experiment [5]; 26.7% in experiment [6]. The growth in experiment [8] was 28.5%.

With `N#CCC1CCCC1`, the growth in experiment [1] was 120%; in experiment [2] it was 94%; in experiment [3], 97%; in experiment [4] it was 104%; in [5], 98.1%; in experiment [6] it was 89.9%. Besides, the figures for the growth in experiment [8] and in experiment [9] were 92% and 112%, respectively.

In the case of `Oc1ccc(/C=N\Nc2ccccn2)c(O)c1`, the growth in experiment [1] is 46.3%; in experiment [2] it was 24.1%; in [3] it was -19.7% (active); in experiment [4] it was 61.6%; in experiment [5], 7.03% (active); in experiment [6], -15.3% (active). Also, the growth was 8.18% (active) in [8] and 11.2% in experiment [9].

With `COc1ccc(-c2nsc3c2NC(=O)CC3c2cccc(Cl)c2)cc1` (stereo unspecified), the growth in [1] was -14.4% (active); in experiment [2], 47.8%; in experiment [3], 36.8%; in experiment [4] it was 34.9%; in experiment [5], 49.9%; in experiment [6] it was 18.4%. In addition, the growth in experiment [7] was 17.8%; in experiment [8], 13.8%; in [9], 18.2%.

`O=c1ccc2nc(-c3ccccc3)nn(-c3ccccc3)c-2c1`: the growth in experiment [1] is 44.9%; in [2], 40.2%; in [3], -97.5% (active); in experiment [4], -95.9% (active); in experiment [5], -96% (active); in experiment [6], -90.9% (active). Also, the growth in experiment [8] was -16.3% (active); in experiment [9], -37.9% (active).

Turning to `C=CCNC(=S)NN`, the growth is 99.1% in experiment [1]; 81.7% in experiment [2]; 61.7% in experiment [3]; 96.2% in experiment [4]; 94.1% in [5]; 91.6% in [6]. The growth in [7] is 81%; in [8] it was 63.2%; in experiment [9], 64.6%.

Regarding `Cc1ccc(NC(=O)/C=N/O)cc1C`, the growth was 103% in experiment [1]; 103% in experiment [2]; 71.6% in experiment [3]; 122% in [4]; 99.1% in [5]; 92.1% in experiment [6]. The results for the growth in experiment [7], in experiment [8] and in experiment [9] were 3.77% (active), 90% and 85.7%, respectively.

On to `COc1ccc(NC(=O)c2sc3nc4c(cc3c2N)C(O)CCC4)cc1` (stereo unspecified), for which the growth in experiment [1] was 96%; in experiment [2], 99.8%; in experiment [3], 86.4%; in experiment [4] it was 122%; in [5], 113%; in experiment [6] it was 92.7%. Besides, the growth was -8.3% (active) in [7], 101% in experiment [8] and 92.8% in experiment [9].

Consider `COc1cccc(-c2nnc(COc3ccc(-c4nc5ccccc5[nH]4)cc3OC)o2)c1`, for which the growth in experiment [1] is 99.3%; in experiment [2] it was 85.9%; in experiment [3] it was 87.9%; in [4], 132%; in [5] it was 103%; in [6], 98.7%. Further, the growth in experiment [8] is 44.9%; in experiment [9], 71.5%.

For `Cc1ccc(-c2cc(C(=O)Nc3ccc(S(=O)(=O)N4CCCCC4)cc3)[nH]n2)c(O)c1`, the growth in [1] was 80%; in [2] it was 53.3%; in experiment [3], 56.2%; in experiment [4], 61.6%; in experiment [5], 66.5%; in [6], 67.3%. The growth is 63.3% in experiment [7], 45.5% in experiment [8] and 38.7% in experiment [9].

On to `CC(C)C[C@H](NC(=O)Cn1ccc(Nc2ccccc2)cc1=O)B(O)O`, for which the growth is -2.39% (active) in experiment [1]; 47.9% in [2]; 53.9% in experiment [3]; 13.5% in experiment [4]; 10.1% in [5]; 45.3% in [6]. In addition, the values for the growth in [7], in experiment [8] and in experiment [9] were -1.76% (active), 3.67% (active) and 1.94% (active), respectively.

As to `Cc1ccc(S(=O)(=O)Nc2cccc3[nH]c(C(F)(F)F)nc23)cc1`, the growth in experiment [1] is 2.59% (active); in experiment [2], 47.8%; in [3], 45.1%; in experiment [4], 36.7%; in [5], 49.8%; in [6], 25.9%. Besides, the growth was 13.6% in [8] and 31.7% in experiment [9].

`Cc1nc(Nc2nc3ccccc3o2)nc(-c2cccc([N+](=O)[O-])c2)c1C(=O)Nc1ccc(F)c(Cl)c1`: the growth in experiment [1] is -33.7% (active); in [2], 7.04% (active); in experiment [3], 11.3%; in experiment [4], 8.62% (active); in experiment [5], 12.9%; in [6] it was 9.69% (active). Besides, the growth in experiment [7] is -37.2% (active); in [8], 22.8%; in experiment [9] it was -23.7% (active).

Take `COc1cc(CSc2nc3ccc(C)cc3c(=O)n2Cc2ccccc2)cc(OC)c1OC`: the growth in experiment [1] is 1.08% (active); in [2] it was 40%; in [3], 32.1%; in experiment [4], 52.7%; in experiment [5], 46.7%; in experiment [6], 28.8%. Further, the values for the growth in experiment [7], in experiment [8] and in experiment [9] were 7.01% (active), 23.6% and 30.8%, respectively.

Regarding `COc1cc(OC)cc(-c2n/c(=C\c3c(O)[nH]c4ccc(OC)cc34)cc3c2=Nc2ccccc2-3)c1`, the growth is 108% in [1]; 107% in experiment [2]; 71.2% in experiment [3]; 125% in experiment [4]; 114% in experiment [5]; 90.6% in experiment [6]. Further, the growth is 90.6% in experiment [7] and 12.4% in [9].

Turning to `[O-]c1c[n+](-c2ccc(Cl)cc2)no1`, the growth was 102% in experiment [1]; 92.9% in experiment [2]; 84.8% in [3]; 116% in experiment [4]; 106% in experiment [5]; 108% in experiment [6]. Moreover, the growth in experiment [7] is 98.7%; in experiment [8], 111%; in [9], 102%.

For the compound `COCCNCC(O)Cn1c2ccc(Cl)cc2c2cc(Cl)ccc21` (stereo unspecified), the growth in [1] is -79.4% (active); in experiment [2], -91.9% (active); in [3] it was -20% (active); in experiment [4], 58.6%; in experiment [5], 10.5%; in experiment [6], 8.86% (active). For the same compound, the results for the growth in experiment [8] and in experiment [9] were -23.2% (active) and 4.5% (active), respectively.

`CCOc1cc(Br)c(C(C)NC(=O)c2cccc(OC)c2)cc1OCC` (stereo unspecified): the growth was 80.9% in [1]; 78.8% in experiment [2]; 54.7% in experiment [3]; 77.8% in experiment [4]; 95.7% in experiment [5]; 81.6% in [6]. In addition, the growth in experiment [8] is 53.7%; in experiment [9], 49.3%.

Turning to `O=C(Cn1ccc(=O)[nH]c1=O)c1ccc([N+](=O)[O-])o1`, the growth in [1] was 101%; in [2], 108%; in experiment [3], 109%; in [4], 63.3%; in experiment [5] it was 110%; in [6], 105%. For the same compound, the growth in experiment [7] was 115%; in experiment [8], 83%; in experiment [9], 106%.

For the origin of these results see PubChem BioAssay (NCI).
